# PubChem BioAssay (NCATS)
# Values joined by “and” are separate entries in the source; they are usually repeats but may differ in a detail not shown here. Equal entries are not always repeated. Records with an inconclusive call do not appear. Values without a mark were called inactive. Active and inactive are the calls of the source. The call rests on the fitted dose curve; in most records, active means well fitted inhibition curve with a large enough effect; inconclusive means small, poorly fitted or top-dose-only effect; inactive means flat fitted curve, though single readings scatter. Where a SMILES comes first, the peptide text is derived from it. Bridges are numbered along the chain shown (N, C = ends). [ ]: non-standard residue; d: D form. Orn = NCCC[C@H](N)C(=O)O; Mpa = O=C(O)CCS
# What was measured:
# KB-3-1 = assay: Cytotoxic Profiling of Annotated Libraries Using Quantitative High-Throughput Screening (AID 1296008); conditions: Five cell lines viability, CellTiter-Glo ATP luminescence, 48-72 h; max response: stronger effect = lower value; on max response: on the % scale 0 is the no-effect control and ±100 the full control effect
# Method in brief: (§1)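 Cytotoxicity was measured as CellTiter-Glo ATP luminescence, read after 10 min at room temperature. Compound treatment of the cells lasted 48 or 72 hr at 37 degrees Celsius in a qHTS format.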
# NIH3T3 = assay: as above; conditions: Five cell lines viability, CellTiter-Glo ATP luminescence, 48-72 h; max response: stronger effect = lower value
# Method in brief: as §1
# TAB165 = assay: qHTS profiling for inhibitors of Plasmodium falciparum proliferation (AID 504749); conditions: P. falciparum in erythrocytes, SYBR Green DNA, 72 h; series mostly up to 28.7 µM
# Method in brief: (§2)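 Infected RBCs, 0.3% parasitemia/2.5% Hct final; cpd 72 h, 37 C, 5% CO2; lysis buffer with saponin/triton/SYBR Green I, o/n RT dark; FI 485/535; norm. to artemisinin (0.29 uM) and DMSO.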
# W2 = assay: as above; conditions: P. falciparum in erythrocytes, SYBR Green DNA, 72 h; series mostly up to 28.7 µM
# Method in brief: as §2
# HEK293T = assay: qHTS assay to identify novel small-molecules to repurpose for Merkel cell carcinoma treatment (AID 1296009); conditions: MCC and control cell lines, CellTiter-Glo viability, 72 h
# Method in brief: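 72 hr, 37 degree celsius; NPC 8-pt / MIPE 11-pt dose response; compound pinned in DMSO; CellTiter-Glo, 10 min RT, luminescence; normalized to no-cell and DMSO controls.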
# Further: nearly all actives have a fitted effect of over 60% in size.
# Potency means the concentration at half of the fitted maximal effect.
smiles,measurement,setting,value
c1ccc2c(CCC3CCNCC3)c[nH]c2c1,max response,KB-3-1,-10.3%
C[C@@H]1C[C@H]2C3C[C@H](F)C4=CC(=O)C=CC4(C)[C@@]3(F)[C@@H](O)CC2(C)[C@@]1(O)C(=O)COC(=O)C(C)(C)C (stereo partly specified),max response,KB-3-1,27.2%
CCOC(=O)[C@H](CCc1ccccc1)N[C@H]1CCCN2CCC[C@@H](C(=O)O)N2C1=O,max response,KB-3-1,1.33%
COc1cc(C[C@@H]2NCCc3cc(O)c(O)cc32)cc(OC)c1OC,max response,KB-3-1,-8.11%
CC(CC(c1ccccc1)c1ccccc1)NC(C)(C)C (stereo unspecified),max response,KB-3-1,-0.893%
NC(=O)C[C@@H](N)C(=O)O,max response,KB-3-1,-17.1%
COc1ccc(CNCC(O)COc2ccc3[nH]c(=O)ccc3c2)cc1OC (stereo unspecified),max response,KB-3-1,2.61%
C=C1C(=C/C=C2\CCC[C@]3(C)[C@@H]([C@H](C)CCCC(C)(C)O)CC[C@@H]23)C[C@@H](O)C[C@@H]1O,max response,KB-3-1,4.02%
CCC(C)(OC(C)=O)C(=O)O[C@H]1[C@H](OC(C)=O)[C@]2(CO)[C@H](O)[C@H](O)[C@]3(C)C(=CCC4[C@@]5(C)CC[C@H](O[C@@H]6O[C@H](C(=O)O)[C@@H](O)[C@H](O[C@@H]7OC[C@H](O)[C@H](O[C@@H]8OC[C@H](O)[C@H](O)[C@H]8O)[C@H]7O)[C@H]6O[C@@H]6O[C@H](CO)[C@@H](O)[C@H](O)[C@H]6O)C(C)(C)C5CC[C@]43C)[C@@H]2CC1(C)C (stereo partly specified),max response,KB-3-1,-16.4%
C[C@H]1C[C@@H]2[C@H]([C@@H](O)C[C@@]3(C)[C@H]2CC[C@]3(O)C(=O)COC(=O)CCC(=O)O)[C@@]2(C)C=CC(=O)C=C12,max response,KB-3-1,-6.8%
O=P(O)(O)OC(CO)CO,max response,KB-3-1,1.53%
CCOC(=O)c1csc(Nc2ccc(Cl)cc2)n1,max response,KB-3-1,-19%
O=C(Nc1cccc(C(F)(F)F)c1)Nc1ccc(Br)cc1-c1nn[nH]n1,max response,KB-3-1,7.51%
C/C=C(/CC[C@@H](C)[C@H]1CC[C@H]2C3=CC[C@H]4[C@H](C)[C@@H](O)CC[C@]4(C)[C@H]3CC[C@]12C)C(C)C,max response,KB-3-1,-22.1%
O=P(O)(O)C(Sc1ccc(Cl)cc1)P(=O)(O)O,max response,KB-3-1,2.09%
CC(C)(C)NC(=O)[C@H]1CC[C@H]2[C@@H]3CC=C4C=C(C(=O)O)CC[C@]4(C)[C@H]3CC[C@]12C,max response,KB-3-1,-6.72%
CC1(C)S[C@@H]2[C@H](NC(=O)C(C(=O)Oc3ccc4c(c3)CCC4)c3ccccc3)C(=O)N2[C@H]1C(=O)O (stereo partly specified),max response,KB-3-1,21.3%
CCC(=O)Oc1ccc2c(c1)CC[C@@H]1[C@@H]2CC[C@]2(C)[C@@H](OC(=O)CC)CC[C@@H]12,max response,KB-3-1,-26.3%
CCC/C=C/c1cc2c(C=O)c(O)c(CC=C(C)C)cc2o1,max response,KB-3-1,3.3%
same,max response,NIH3T3,-11.8%
CCCOc1ccc2nc(NC(=O)OC)sc2c1,Potency,TAB165,inactive
same,Potency,W2,inactive
same,Potency,KB-3-1,10.3 µM (active)
CC(=O)O[C@@H]1[C@@H](OC(C)=O)[C@H](C)O[C@@H](O[C@H]2[C@@H]3C=CO[C@@H](O[C@@H]4O[C@H](CO)[C@@H](O)[C@H](O)[C@H]4O)[C@@H]3[C@@]3(CO)O[C@@H]23)[C@@H]1OC(=O)/C=C/c1ccccc1,max response,KB-3-1,2.67%
same,max response,NIH3T3,-8.05%
C=C1C(=O)O[C@H]2C1CCC(C)=C1C(=O)C=C(C)[C@@]12O (stereo partly specified),max response,KB-3-1,-10.7%
same,max response,NIH3T3,-6.36%
C=C1C(=O)O[C@@H]2C[C@H](C)[C@@H]3CC(=O)[C@H](O)[C@@]3(C)C[C@H]12,outcome,KB-3-1,inactive
same,max response,NIH3T3,-22.8%
C=C1C(=O)OC2C3=C(C)C(=O)CC3C(C)CC(O)C12 (stereo unspecified),max response,KB-3-1,9.21%
same,max response,NIH3T3,-16.4%
C=C1C(=O)O[C@@H]2C[C@]3(C)[C@@H](CCC(C)O)[C@@H]3C[C@H]12 (stereo partly specified),outcome,KB-3-1,inactive
same,max response,NIH3T3,-15.1%
COC(C)=O,max response,KB-3-1,-9.47%
COc1cc2ncnc(Oc3ccc(CC(=O)Nc4cnn(C(C)C)c4)cc3)c2cc1OC,max response,KB-3-1,0.878%
same,Potency,NIH3T3,23.1 µM (active)
C=C1CC[C@@H]2[C@](C)(CO)[C@H](O)CC[C@@]2(C)[C@@H]1CC(=O)C1=CCOC1=O,max response,KB-3-1,-15.5%
CCCOc1ccc(CCc2nc3cc(-c4c(C)noc4C)ccc3n2CCN2CCOCC2)cc1,max response,KB-3-1,-3.99%
same,max response,NIH3T3,-3.98%
C=C1C(=O)O[C@@H]2[C@H]3C(C)=CC(=O)C3=C(C)[C@@H](OC(=O)/C(C)=C\C)[C@H](O)[C@@H]12,max response,KB-3-1,5.28%
COc1cc(CCO)ccc1O[C@@H]1O[C@H](CO)[C@@H](O)[C@H](O)[C@H]1O,max response,KB-3-1,7.87%
same,max response,NIH3T3,-23.9%
CCC(C)C(=O)OC1C(C)C2(O)C(C=C(CO)CC3(O)C(=O)C(C)=CC32)C2C(C)(C)C12OC(=O)C(C)C (stereo unspecified),max response,KB-3-1,7.48%
same,max response,NIH3T3,-1.26%
CCCCCCCCCCCCCCCC(=O)OC[C@@H](COP(=O)([O-])OCC[N+](C)(C)C)OC(=O)CCCCCCCCCCCCCCC,max response,KB-3-1,1.61%
CCOC(=O)COc1ccc2c(C)c(CCN(CC)CC)c(=O)oc2c1,max response,KB-3-1,-7.36%
Cc1ccc(S(=O)(=O)N2CCC[C@H]2c2ccc(F)cc2)cc1,max response,KB-3-1,-12.3%
same,max response,NIH3T3,-13.3%
Cc1ccc(NC(=O)N2CCN(c3nc(N)nc4sc(-c5cccnc5)nc34)CC2)cc1,max response,KB-3-1,-18.9%
same,Potency,NIH3T3,2.91 µM (active)
C=C[C@@]1(C)CCC2C(=CCC3[C@]2(C)CCC[C@@]3(C)C(=O)O)C1 (stereo partly specified),max response,KB-3-1,-10.5%
same,max response,NIH3T3,-28.5%
CC(O)(C(=O)O)C1CCC2(C)C1CCC1(C)C2CCC2C3(C)CCC(O)C(C)(COC4OC(CO)C(O)C(O)C4O)C3CCC21C (stereo unspecified),max response,KB-3-1,1.95%
same,max response,NIH3T3,-2.95%
CCOc1ccc(C[C@H]2NC(=O)CCSSC[C@@H](C(=O)N3CCC[C@H]3C(=O)N[C@@H](CCCN)C(=O)NCC(N)=O)NC(=O)[C@H](CC(N)=O)NC(=O)[C@H]([C@@H](C)O)NC(=O)[C@H]([C@@H](C)CC)NC2=O)cc1 ([Mpa][dY](Et)ITNCP[Orn]G-NH2; disulfide 1-6),max response,KB-3-1,-2.06%
CC(=O)O[C@@H]1[C@H](O[C@@H]2O[C@@H](CO)[C@H](O)[C@H]2O)[C@@H](O[C@@H]2O[C@@H](C)[C@H](O[C@@H]3OC[C@@H](O)[C@H](O)[C@H]3O)[C@@H](O)[C@H]2O)[C@H](OC(=O)[C@]23CCC(C)(C)C[C@H]2C2=CCC4[C@@]5(C)CC[C@H](O[C@@H]6O[C@H](C(=O)O)[C@@H](O)[C@H](O)[C@H]6O[C@@H]6O[C@H](CO)[C@H](O)[C@H](O)[C@H]6O)[C@@](C)(C=O)C5CC[C@@]4(C)[C@]2(C)C[C@H]3O)O[C@@H]1C (stereo partly specified),max response,KB-3-1,8.09%
same,max response,NIH3T3,-0.852%
C=C1C(=O)OC2/C=C(\C)CC/C=C(\C)CC(OC(C)=O)C12 (stereo unspecified),Potency,NIH3T3,23.1 µM (active)
CCC(c1ccccc1)c1noc(CCN(CC)CC)n1 (stereo unspecified),max response,KB-3-1,-6.24%
CC(=O)OC[C@H]1O[C@@H](O[C@H]2[C@H](O)[C@@H](OC(=O)c3ccccc3C(=O)O)[C@H](O)O[C@@H]2COC(C)=O)[C@H](O)[C@@H](OC(=O)c2ccccc2C(=O)O)[C@@H]1O,max response,KB-3-1,-12.2%
CCNC(=O)C#Cc1ccc2c(C(=Nc3ccc(CN(C)C)cc3)c3ccccc3)c(O)[nH]c2c1,Potency,KB-3-1,0.0282 µM (active)
same,Potency,NIH3T3,0.709 µM (active)
C=C[C@]1(C)C[C@H](O)[C@H]2C(=C)C(=O)O[C@@H]2[C@H]1C(=C)CO,outcome,KB-3-1,inactive
same,max response,NIH3T3,-30%
CCN(CC)C(=O)c1ccc(Nc2nc(OCC3CCCCC3)c3[nH]cnc3n2)cc1,Potency,KB-3-1,14.6 µM (active)
same,Potency,NIH3T3,10.3 µM (active)
N#Cc1ccc(COc2ccc(-c3cccc4nc(NC(=O)C5CC5)nn34)cc2)cn1,max response,KB-3-1,-6.55%
same,Potency,NIH3T3,20.6 µM (active)
COC1=C(C(=O)O)N2C(=O)[C@@H](NC(=O)[C@H](N)C3=CCC=CC3)[C@H]2SC1,max response,KB-3-1,-6.73%
CN(C)CCN(Cc1ccc(-c2ccc(CNCCc3ccccc3)cc2)cc1)C(=O)CCC1CCCC1,Potency,KB-3-1,4.61 µM (active)
same,Potency,NIH3T3,4.11 µM (active)
CCN1CCCC1CNC(=O)c1cc(S(=O)(=O)CC)ccc1OC (stereo unspecified),max response,KB-3-1,-13.4% and -13.1%
C=C(C)[C@@H]1CC=C(COC(=O)NC(=O)c2ncn3c(=O)n(C)nnc23)CC1,max response,KB-3-1,2.36%
same,Potency,NIH3T3,18.4 µM (active)
Cc1cc2ncc(C(=O)NCC(C)(C)NCC(=O)N3CCC[C@H]3C#N)cn2n1,max response,KB-3-1,3.28%
O=c1cc(N2CCOCC2)nc2c3ccccc3ccn12,max response,KB-3-1,-19.2%
same,max response,NIH3T3,-3.69%
O=C(Nc1ccnc(NC(=O)C2CC2)c1)c1c(Cl)cccc1Cl,Potency,KB-3-1,20.6 µM (active)
same,Potency,NIH3T3,6.51 µM (active)
CO/N=C(\C(=O)N[C@@H]1C(=O)N2C(C(=O)OCOC(=O)C(C)(C)C)=C(/C=C\c3scnc3C)CS[C@H]12)c1csc(N)n1,max response,KB-3-1,-14.1%
C=CCNC1=C2C[C@@H](C)C[C@H](OC)[C@H](O)[C@@H](C)/C=C(\C)[C@H](OC(N)=O)[C@@H](OC)/C=C\C=C(/C)C(=O)NC(=CC1=O)C2=O,Potency,TAB165,1.41 µM (active)
same,Potency,W2,1.2 µM (active)
same,max response,KB-3-1,-34.3%
C[C@H](Oc1cc(-n2cnc3ccc(CN4CCN(C)CC4)cc32)sc1C(N)=O)c1ccccc1C(F)(F)F,Potency,KB-3-1,1.03 µM (active)
same,Potency,NIH3T3,18.4 µM (active)
same,Potency,HEK293T,1.3 µM (active)
